High-throughput results: PubChem, several laboratories
Shown are actives, neighbours in structure and some others; about 2.5% of the full set was active somewhere.
PG9 Ab binder – small molecules binding HIV-1 gp120 antibody PG9; TR-FRET gp120-PG9 antibody binding; inhibition, % at 6.7 µM; hit rate 0.43% among 360,000; in the data active = inhibition above about 8.5%
ABCB6 inh MLPCN – inhibitors of human ABC transporter ABCB6; K562-ABCB6 porphyrin accumulation, flow cytometry, 1 h; hits give low values; fluorescence ratio to DMSO, % at 10 µM; hit rate 0.19% among 360,000; AID 602162;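 active = fluorescence ratio to DMSO below 75%, the collection mean minus 3 SD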;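 note: signal is porphyrin accumulated inside mitochondria; lower ratio means ABCB6 inhibition with less porphyrin fluorescence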
Target sequence (Q9NP58 whole entry, looked up): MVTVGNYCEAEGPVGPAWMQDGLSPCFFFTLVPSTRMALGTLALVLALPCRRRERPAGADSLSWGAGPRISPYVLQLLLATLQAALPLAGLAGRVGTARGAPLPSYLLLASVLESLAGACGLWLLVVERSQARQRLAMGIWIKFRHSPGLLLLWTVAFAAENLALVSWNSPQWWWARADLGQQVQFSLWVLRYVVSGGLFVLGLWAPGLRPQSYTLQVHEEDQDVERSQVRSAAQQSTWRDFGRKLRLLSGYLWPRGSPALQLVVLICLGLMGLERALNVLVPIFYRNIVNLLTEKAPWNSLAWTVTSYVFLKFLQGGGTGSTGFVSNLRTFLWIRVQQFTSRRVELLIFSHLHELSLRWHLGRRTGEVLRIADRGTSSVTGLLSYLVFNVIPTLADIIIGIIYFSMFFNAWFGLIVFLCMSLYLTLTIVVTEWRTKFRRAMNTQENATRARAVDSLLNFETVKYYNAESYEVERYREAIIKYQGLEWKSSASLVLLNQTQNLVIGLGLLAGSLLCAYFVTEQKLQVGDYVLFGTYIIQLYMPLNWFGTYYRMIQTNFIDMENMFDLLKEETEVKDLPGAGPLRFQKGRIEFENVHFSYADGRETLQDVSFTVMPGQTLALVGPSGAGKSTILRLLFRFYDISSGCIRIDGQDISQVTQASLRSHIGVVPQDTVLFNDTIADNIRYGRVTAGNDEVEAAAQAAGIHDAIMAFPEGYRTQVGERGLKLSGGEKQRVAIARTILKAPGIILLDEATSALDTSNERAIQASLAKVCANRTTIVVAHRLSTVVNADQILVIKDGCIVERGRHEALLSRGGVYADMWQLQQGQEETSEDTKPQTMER
rCAG binder – molecules binding r(CAG) RNA repeats | r(CAG) RNA repeat, TO-PRO-1 dye displacement fluorescence | inhibition, % at 3 µM | hit rate 1.3% among 370,000 | AID 651821;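 active = inhibition above the plate cutoff, the mean of all test compounds on that plate plus 3 SD, cut at about 35% in these data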;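 note: higher means more dye released from RNA so lower well fluorescence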
Exocytosis inh – lytic granule exocytosis inhibition; TALL-104 LAMP-1 surface exposure, flow cytometry; cells stimulated with thapsigargin and PMA; inhibition, % at 10 µM; hit rate 0.66% among 360,000; AID 651702;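 active = inhibition above about 55%, limit read from the data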
PG9 binder conf – PG9 antibody binding, confirmed; shares compounds with PG9 Ab binder; TR-FRET PG9 antibody binding, biochemical; inhibition, % at 6.7 µM; hit rate 90% among 1,500; AID 651571; in the data active = inhibition above about 9%
PGV04 counter – PGV04 control antibody binding, counter-screen; shares compounds with PG9 Ab binder; TR-FRET PGV04 antibody-gp120 binding, biochemical; inhibition, % at 6.7 µM; hit rate 95% among 1,500; in the data active = inhibition above about 9.5%
PG9 bind DR – small molecules binding HIV-1 gp120 antibody PG9; shares compounds with PG9 Ab binder; TR-FRET PG9 antibody-gp120 binding inhibition; IC50, µM; 95 tested, under 10 active; AID 651848; in the data active = IC50 below about 10 µM
PGV04 binding DR – binds control antibody PGV04 in PG9 counter-screen; shares compounds with PG9 Ab binder; TR-FRET binding to control antibody PGV04; IC50, µM; hit rate 20% among 95
PG126 DR counter – counter-screen for PG9 binders: binding to control antibody PG126; shares compounds with PG9 Ab binder; AID 651939; hit rate 20% among 95; IC50, µM; TR-FRET binding to antibody PG126, counterscreen
A number is an active result; i = inactive; ? = inconclusive; nt = no result given. Cut-off read from the data, not from the text of the source, unless noted: active = IC50 below about 9 µM; inactive = the rest.

SMILES	PG9 Ab binder	ABCB6 inh MLPCN	rCAG binder	Exocytosis inh	PG9 binder conf	PGV04 counter	others
Cc1cccnc1NC(=O)NC(=O)c1ccc(C(C)(C)C)s1	i	i	i	i	nt	nt
C=CCN1C(=O)/C(=C2/Sc3ccc(OC)cc3N2C)SC1=Nc1cccc(O)c1	10.5	i	i	i	41.0	58.8
Cc1cc(SCC(=O)Nc2ncc(Cl)cc2Cl)nc2ccccc12	12	i	i	i	15	20
Cc1cnc(NC(=O)CCCSc2nc3ccccc3s2)s1	13	i	i	i	18	25
C[C@@H]1ON(C)[C@H]2C[C@H]3c4cc(-c5ccc(F)cc5)ccc4CCN3C[C@@H]12	i	nt	i	nt	nt	nt
COCCNC(=S)N1CCN(Cc2ccc3c(c2)OCO3)CC1	i	i	i	i	nt	nt
Cc1cc(S(=O)(=O)NCc2ccncc2)c(C)cc1Br	i	i	i	i	nt	nt
COc1ccccc1NC(=O)CSc1nc(N)c(C#N)cc1C#N	i	i	i	i	nt	nt
NC(N)=NS(=O)(=O)c1ccc(NC(=S)NC(=O)c2ccc3c(c2)OCO3)cc1	9.5	i	i	i	15	22
CC1CCCCN1C(=O)Cn1c(=O)oc2cc(S(=O)(=O)N3CCCC3)ccc21 (configuration not stated)	i	i	i	i	nt	nt
CC1=CC(=C(C#N)C#N)C=C(C)N1Cc1ccc(Cl)cc1	19.1	i	i	i	23.6	31.1
COC(=O)CNC(=O)COC(=O)/C=C/c1ccc2ccccc2n1	i	i	i	i	nt	nt
COc1ccccc1CNC(=O)C[C@H]1CC[C@@H]2[C@H](COC[C@H](O)CN2Cc2ccc3c(c2)OCO3)O1	i	nt	i	i	nt	nt
O=C1C(=O)N(Cc2cccnc2)C(c2cccc(F)c2)/C1=C(/O)c1ccc2c(c1)OCO2 (configuration not stated)	21	i	i	?	44	52
Cc1cc(C)c(NC(=O)CSc2nc3ncc(Br)cc3[nH]2)c(Cl)c1	35.0	i	i	i	39.1	62.9
CCc1ccc(NC(=O)CSc2nnc(-c3n[nH]c4ccccc34)n2-c2ccccc2)cc1	9.8	i	i	i	15	24
Cc1nc(-c2ccc(Br)cc2)ccc1C(=O)O	14	i	i	i	24	30
CC(=O)Nc1ccc(O)c(-c2nc3ccccc3s2)c1	i	i	i	i	nt	nt
O=C(Nc1ccc(F)cc1)c1ccc(COc2ccccc2)cc1	9.6	i	i	i	46	56
Nc1nc(Sc2c([N+](=O)[O-])cc(C(F)(F)F)cc2[N+](=O)[O-])n[nH]1	i	i	i	i	nt	nt
O=C(Cn1c(=O)c2cccn2c2ccccc21)NCc1cccc(F)c1	i	i	i	i	nt	nt
CCN1Cc2nnn(Cc3ccccc3)c2-c2cc(N3CCCC3)ccc2S1(=O)=O	nt	nt	i	nt	nt	nt
CC(C)CNC(=O)CN(c1cccc(Cl)c1)S(C)(=O)=O	i	i	i	i	nt	nt
Cc1cc(NC(=O)CSc2cc(C)c3ccccc3n2)no1	13	i	i	i	16	42
O=C(NCc1ccccc1)C1Nc2ccc(OC(F)(F)F)cc2C2C=CCC12 (configuration not stated)	i	i	i	i	nt	nt
SMILES	PG9 Ab binder	ABCB6 inh MLPCN	rCAG binder	Exocytosis inh	PG9 binder conf	PGV04 counter	others
Cc1nc2ccc3nc(NC(=O)c4ccc5c(c4)OCCO5)sc3c2s1	35	i	i	i	27	56
N#Cc1ccc(Cl)cc1NC(=O)COC(=O)c1ccc2c(c1)OCCO2	50	i	i	i	40	69
O=C(C1=C(O)C(=O)N(CCN2CCOCC2)C1c1cccc(F)c1)c1cc2ccccc2o1 (configuration not stated)	24	i	i	i	34	45
CC(C)c1ccc(-c2c(C#N)c(N)nc(SCC(=O)N3CCCCCC3)c2C#N)cc1	83	nt	i	nt	89	92
O=C(CCCn1nnnc1CN1CCOCC1)N1CCN(c2ccccc2F)CC1	i	i	i	i	nt	nt
Cc1cc(NC(=O)c2cc(-c3ccccn3)nc3ccc(Br)cc23)no1	21	i	i	i	32	67
NC(=O)c1ccc(NC(=O)COC(=O)c2c[nH]c3ccccc23)cc1	10	i	i	i	8.9	16
CCCn1c(=O)c(C(=O)NCC2CCCO2)c(O)c2ccccc21 (configuration not stated)	8.6	i	i	i	11.9	15.5
O=C1OC(c2ccccc2)=N/C1=C\C=C\c1ccco1	i	i	i	i	nt	nt
Cc1cccc(C(=O)NCCC(=O)Nc2ccc(F)c([N+](=O)[O-])c2)c1	i	i	i	i	nt	nt
Cc1nc(SCC(=O)NCc2ccccc2)c2c(=O)n(C)c(=O)n(C)c2n1	14	i	i	i	i	i
COc1ccc2nc(SCC(C)=O)c(C#N)cc2c1	i	i	i	i	nt	nt
O=C(CSc1nnc(-c2ccc(Br)cc2)n1C1CCCCC1)N1CCCC1	9.3	i	i	i	8.7	10.2
Cc1nc(SCC(=O)Nc2ccccc2)c2oc3ccccc3c2n1	95	i	i	i	96	99
O=C1C(=O)N(CCN2CCOCC2)C(c2cccc(Cl)c2)/C1=C(\O)c1ccc2c(c1)OCCO2 (configuration not stated)	32	i	i	i	36	42
Cc1ccc(C)c(Cn2c(=O)n(CCC(=O)NCc3ccco3)c(=O)c3sccc32)c1	11.7	i	i	i	13.2	17.6
Cc1ccc(C)c(N(CC(=O)NC(C)C)C(=O)CCC(=O)Nc2ccccn2)c1	i	i	i	i	nt	nt
CCOc1ccc(-n2c(SCC(=O)NCc3ccco3)nc3ccccc3c2=O)cc1	17	i	i	i	45	53
COc1ccc(C(=O)CSc2nccn2C)c(OC)c1	i	i	i	i	nt	nt
Cc1nc(NCCC(C)C)c2nnn(Cc3ccccc3)c2n1	i	i	i	i	nt	nt
Cc1ccccc1OCCC(=O)Nc1ccc2c(C)cc(=O)oc2c1	10	i	i	i	15	38
COc1cccc2cc(C(=O)C3=C(O)C(=O)N(CCN4CCOCC4)C3c3cccc(Cl)c3)oc12 (configuration not stated)	18	i	i	i	27	38
Cc1cc(C)c2nc(-c3ccccn3)cc(C(=O)Nc3cc(C)on3)c2c1	17	i	i	i	19	27
COc1ccc(OC)c(S(=O)(=O)NC2CCSc3ccccc32)c1 (configuration not stated)	i	i	i	i	nt	nt
N#Cc1cccc(NC(=O)CSc2nnc(-c3n[nH]c4ccccc34)o2)c1	9.4	i	i	i	i	10
CCOc1ccc(-c2nc(N)nc(C)c2-c2ccc(Cl)cc2)c(O)c1	i	i	i	i	nt	nt
CCc1nnc(NS(=O)(=O)c2ccc(NC(=O)CCC(=O)OC)cc2)s1	i	i	i	i	nt	nt
C[C@H]1O[C@@H](n2cc(F)c(=O)[nH]c2=O)[C@H](O)[C@@H]1O	i	i	i	i	nt	nt
